Compounds with a hit are over-represented: about 2.4% of the library has one in this group of screens.
Pol beta inh: inhibitors of human DNA polymerase beta. AID 485314. hit rate 1.3% among 340,000. Pol beta primer extension/strand displacement, fluorescence kinetic. Potency, µM (top dose mostly 114 µM), actives largely listed as inhibitors. P06746
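Preincubation: enzyme (10 nM) with compound, 15 min, RT. Reaction: substrate added to 50 nM final. Reads: 0 and 10 min. Analysis: normalized, Hill fit.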
Pol kappa inh: blocks human DNA polymerase kappa activity; hit rate 0.53% among 400,000; Potency, µM (highest dose often 107 µM), hits mostly inhibitors; purified Pol kappa, fluorescent DNA synthesis assay, 10 min
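Pol kappa 10 nM + cpd, 15 min RT; start w/ substrate 50 nM final; fluorescence kinetic read, 0 and 10 min. Neg ctrl: buffer, no enzyme.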
FEN1 inh: human FEN1 inhibition; Potency, µM (series often up to 114 µM), usual class: inhibitors; P39748; Recombinant FEN1 flap cleavage, fluorescence, 15 min; hit rate 0.35% among 390,000; note: nearly all actives have a fitted effect of over 65% in size
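Enzyme 10 nM, 15 min RT preincubation with compound; start with substrate 50 nM final; reads at 0 and 15 min; qHTS titration, four-parameter Hill fit.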
POLI inh: inhibitors of human DNA polymerase iota; Pol iota fluorescent replication assay, 10 min; Potency, µM (top dose mostly 115 µM), hits mostly inhibitors; hit rate 1% among 390,000
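Pol iota at 10 nM preincubated 15 min with compounds at room temperature; reaction started with fluorescent substrate, 50 nM final. Fluorescence read kinetically at 0 and 10 min; buffer-only wells as negative control.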
WRN helicase inh: blocks human WRN helicase; Potency, µM (highest dose often 114 µM), usual class: inhibitors; hit rate 0.46% among 360,000; AID 651768; Q14191; WRN helicase unwinding, fluorescent forked duplex, kinetic; note: nearly all actives have a fitted effect of over 55% in size
Target sequence (Q14191 whole entry, looked up): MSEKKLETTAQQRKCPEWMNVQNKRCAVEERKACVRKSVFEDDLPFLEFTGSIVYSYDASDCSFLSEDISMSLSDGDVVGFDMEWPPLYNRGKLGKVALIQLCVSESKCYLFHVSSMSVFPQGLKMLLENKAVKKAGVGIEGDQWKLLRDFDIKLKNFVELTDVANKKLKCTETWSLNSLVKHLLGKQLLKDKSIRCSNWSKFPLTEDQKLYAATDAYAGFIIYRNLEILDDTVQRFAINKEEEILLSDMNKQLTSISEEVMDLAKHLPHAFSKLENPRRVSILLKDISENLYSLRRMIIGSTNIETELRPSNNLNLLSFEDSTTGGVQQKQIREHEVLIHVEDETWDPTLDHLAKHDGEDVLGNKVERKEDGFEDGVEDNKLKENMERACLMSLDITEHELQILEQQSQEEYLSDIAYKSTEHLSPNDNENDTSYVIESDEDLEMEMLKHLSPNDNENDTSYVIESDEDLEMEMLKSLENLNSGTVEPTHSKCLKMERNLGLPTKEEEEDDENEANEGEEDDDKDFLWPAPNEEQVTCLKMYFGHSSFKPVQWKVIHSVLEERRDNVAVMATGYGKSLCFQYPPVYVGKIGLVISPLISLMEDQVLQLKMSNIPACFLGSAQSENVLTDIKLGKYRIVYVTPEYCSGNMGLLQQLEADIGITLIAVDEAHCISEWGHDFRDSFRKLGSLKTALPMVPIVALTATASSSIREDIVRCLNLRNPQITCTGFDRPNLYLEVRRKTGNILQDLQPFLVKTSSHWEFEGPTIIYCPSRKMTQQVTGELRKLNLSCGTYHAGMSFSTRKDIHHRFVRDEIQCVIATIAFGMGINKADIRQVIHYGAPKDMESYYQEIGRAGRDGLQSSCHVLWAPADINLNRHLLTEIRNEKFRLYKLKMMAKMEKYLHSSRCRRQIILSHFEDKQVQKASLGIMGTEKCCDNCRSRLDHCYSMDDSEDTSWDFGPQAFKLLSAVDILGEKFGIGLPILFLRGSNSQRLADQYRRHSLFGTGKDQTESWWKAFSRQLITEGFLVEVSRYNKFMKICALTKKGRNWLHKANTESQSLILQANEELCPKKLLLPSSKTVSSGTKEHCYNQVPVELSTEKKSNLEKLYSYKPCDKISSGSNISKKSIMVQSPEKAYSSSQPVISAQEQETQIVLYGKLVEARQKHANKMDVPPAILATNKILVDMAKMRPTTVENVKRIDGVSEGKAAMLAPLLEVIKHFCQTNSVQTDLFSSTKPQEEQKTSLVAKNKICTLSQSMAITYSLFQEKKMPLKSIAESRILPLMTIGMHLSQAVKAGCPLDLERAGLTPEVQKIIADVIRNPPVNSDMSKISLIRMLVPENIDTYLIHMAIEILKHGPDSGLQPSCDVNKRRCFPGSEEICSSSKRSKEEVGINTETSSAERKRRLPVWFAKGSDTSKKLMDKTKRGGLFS
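WRN at 20 nM final preincubated with compound 15 min at room temperature; reaction started with 100 nM fluorophore/quencher forked duplex oligonucleotide and 2 mM ATP final. Unwinding followed kinetically by red fluorescence (ex 525, em 598 nm).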
POLH inh: DNA polymerase eta (human) inhibition; Q9Y253; recombinant Pol eta, fluorescent DNA replication assay; Potency, µM (series often up to 114 µM), hits mostly inhibitors; hit rate 1.2% among 390,000
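Fluorescent replication assay: 50 nM final substrate added after a 15 min room-temperature compound preincubation with 10 nM enzyme. Signal taken at 0 min and again at 10 min.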
Of the large screens only hits and unclear results are named; the others gave an inactive call. Calls come from the whole dose curve; as a rule, active = well fitted curve in the direction sought with a large enough effect; inconclusive = small, poorly fitted or top-dose-only effect, or another doubt; inactive = no such curve, though single readings can be large; an effect the other way counts as inactive or inconclusive.

COc1ccc(/C=N/N2C(C)CCCC2C)cc1O (configuration not stated)	none
CCN(CC)CCCNC(=O)c1nn(-c2ccc(C)cc2)c(=O)c2c1c1ccccc1n2C	FEN1 inh inconclusive (no result: WRN helicase inh, POLH inh)
CCOC(=O)c1c(NC(=O)COC(=O)c2ccc(NC(=O)CC#N)cc2)sc(C(=O)NC)c1C	Pol kappa inh inconclusive, FEN1 inh inconclusive, POLI inh inconclusive, WRN helicase inh inconclusive, POLH inh 10µM (no result: Pol beta inh)
CC(C)=CC(=O)OCC(=O)Nc1ncc(Cl)c(C)c1Cl	Pol beta inh 39.8µM, Pol kappa inh inconclusive, POLI inh inconclusive, WRN helicase inh inconclusive, POLH inh 79.4µM
CCNC(=S)N=Nc1c(O)[nH]c2ccc([N+](=O)[O-])cc12	Pol beta inh inconclusive, Pol kappa inh inconclusive, WRN helicase inh inconclusive
O=C(Nc1cc(-c2ccc(F)c(F)c2)no1)c1ccccc1F	none (no result: WRN helicase inh)
Cc1c(N=C2C=CC(=O)c3ccccc32)c(=O)n(-c2ccccc2)n1C	Pol beta inh inconclusive, POLI inh inconclusive, POLH inh 45µM
Cc1ccc(NC2=C/C(=N/S(=O)(=O)c3cccs3)c3ccccc3C2=O)cc1	POLI inh inconclusive, POLH inh inconclusive
COc1cc(/C=C(\C#N)c2nc3ccccc3[nH]2)ccc1OCc1cccc(C(F)(F)F)c1	Pol beta inh 3.5µM, POLI inh inconclusive (no result: WRN helicase inh, POLH inh)
O=C(C1CCCCC1)N1C[C@@H](O)[C@H](n2cc(C3CC3)nn2)C[C@@H]1c1ccc(Cl)cc1	none (no result: Pol beta inh, Pol kappa inh, FEN1 inh, POLI inh)
CCCN(CCC)c1ccc(/C=C/c2sc3ccccc3[n+]2CCCCI)cc1	Pol kappa inh inconclusive, FEN1 inh inconclusive, POLI inh 79.4µM (no result: Pol beta inh, WRN helicase inh, POLH inh)
COc1cc(/C=N/NC(=O)c2ccc(COc3ccccc3Cl)o2)cc(Br)c1O	Pol beta inh 28µM, POLI inh inconclusive, POLH inh inconclusive
CC(=O)c1cccc(NC(=O)C2CCCN2S(=O)(=O)c2cccs2)c1 (configuration not stated)	none (no result: Pol beta inh, Pol kappa inh, FEN1 inh, POLI inh)
Cn1cnnc1SCC(=O)Nc1nc(-c2ccccc2)cs1	Pol beta inh 16µM
CCOc1cccc(NC(=O)Cc2cccs2)c1	none
CCCOc1ccc(C(C)=O)cc1CSCCC#N	none
Cc1ccc2nc(-c3ccc(NC(=O)c4ccco4)cc3)[nH]c2c1	Pol beta inh 25µM, FEN1 inh inconclusive, POLI inh inconclusive, POLH inh inconclusive
COc1cc(/C=C(/C(=O)O)c2ccc(-c3ccccc3)cc2)cc(OC)c1OC	Pol beta inh 50µM, POLH inh inconclusive
Cc1ccc(S(=O)(=O)NC[C@H]2O[C@@H](n3cnc4c(N)ncnc43)[C@H](O)[C@@H]2O)cc1	none (no result: Pol beta inh, Pol kappa inh, FEN1 inh, POLI inh, POLH inh)
CCOC(=O)c1ccc(N2CSC3=C(C#N)C(c4cccs4)CC(=O)N3C2)cc1 (configuration not stated)	FEN1 inh inconclusive
CCN=C1S/C(=C/c2ccc(-c3ccc(Cl)cc3C(=O)O)o2)C(=O)N1CC	FEN1 inh inconclusive, POLH inh 35µM
Cc1c(C(=O)OC(C)C)sc(NC(=O)C2c3ccccc3Oc3ccccc32)c1C(=O)OC(C)C	Pol beta inh inconclusive, Pol kappa inh inconclusive, POLI inh 89µM (no result: WRN helicase inh)
O=S(=O)(Nc1nccs1)c1cc(Cl)ccc1Cl	POLI inh inconclusive, POLH inh 25µM
CCOc1ccc(OCC)c(NC(=O)c2ccc(-c3ccccc3)s2)c1	none (no result: WRN helicase inh, POLH inh)
Cc1c(C(=O)Nc2cccc(-c3nc4ccccc4s3)c2)oc2ccccc12	none (no result: WRN helicase inh)
CCOC(=O)CSc1nnc(CNc2cccc(Cl)c2)n1C	none
C#CCOCCOCCOCCNc1nc(N2CCN(C(=O)CCCCCCCCCCNC(=O)[C@H]([C@@H](C)CC)n3cc(CCCCCN)nn3)CC2)nc(N2CCN(C(=O)CCCCCCCCCCNC(=O)[C@H](CO)n3cc(CCCCCN)nn3)CC2)n1	FEN1 inh inconclusive, POLI inh inconclusive, WRN helicase inh 56.2µM (no result: Pol beta inh)

Source: PubChem
